In all, about 16,000 compounds went through this assay and about 240 (1.5%) were called active. Only a selection was taken, and actives are over-represented in it overall. Values without a mark were called inactive. Rule as the data show it: active = activation above about 80%; inactive = the rest.

The target in the assay is Sphingosine 1-phosphate receptor 1 (Homo sapiens) (UniProt P21453). Description: S1P1 (human) receptor agonism (AID 1044). The settings on record: S1P1 agonist cell-based reporter assay; at 4.5 µM; hits give high values. A general note: A reporter such as luciferase makes a cellular process visible.
Sphingosine 1-phosphate receptor 1 (Homo sapiens), sequence (P21453 whole entry, looked up): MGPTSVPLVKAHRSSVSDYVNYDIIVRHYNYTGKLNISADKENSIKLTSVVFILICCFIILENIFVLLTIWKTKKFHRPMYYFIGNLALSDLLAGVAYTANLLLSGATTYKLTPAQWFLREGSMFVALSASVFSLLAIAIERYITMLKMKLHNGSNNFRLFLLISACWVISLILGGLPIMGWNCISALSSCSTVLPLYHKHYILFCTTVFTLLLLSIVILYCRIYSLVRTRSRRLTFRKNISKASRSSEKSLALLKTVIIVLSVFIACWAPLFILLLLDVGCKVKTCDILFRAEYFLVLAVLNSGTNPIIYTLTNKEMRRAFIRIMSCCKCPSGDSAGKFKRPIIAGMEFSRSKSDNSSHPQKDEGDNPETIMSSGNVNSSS
Take `NNC(=O)COc1ccc(C2SCCS2)cc1`: the activation was -2.77%.
To `Clc1ccc(CO/N=C/c2nc3ccccc3s2)cc1` belongs 87% (active).
The figure for `O=C1CSC(=S)N1c1ccc(N2CCCCCC2)c(N2C(=O)CSC2=S)c1` is 0.84%; for `N/C(=N\OS(=O)(=O)c1ccc(C(F)(F)F)cc1)C1CSCCS1` (stereo not drawn) it is 6.24%; for `O=C(Nc1cc2ccccc2s1)N1CCN(Cc2c(F)cccc2Cl)CC1` it is 8.18%.
The figure for `CCOC(=O)NC(=O)/C(=C/NC(C)C)C(=O)OCC` is 22.7%; for `CCOC(=O)c1sc(SCCS(=O)(=O)c2ccc(Cl)cc2)c(C#N)c1-c1ccccc1` it is -6.04%; for `O=C(NNc1ccc(C(F)(F)F)cn1)c1ccccc1Cl` it is -0.55%.
In the case of `CNC(=O)c1ccccc1Sc1ccccc1C(=O)NC`, the activation was -10.2%.
Consider `O=C(NNC(=S)Nc1ccccc1Cl)c1ccc(OC(F)(F)F)cc1`, for which the activation was 91.2% (active).
Regarding `Cc1oc(-c2ccc(Cl)cc2)cc1C(=O)N1CCOCC1`, the activation is 6.2%.
To `Cc1nc(-c2cccnc2)nc(N2CCCN(Cc3ccc(F)cc3)CC2)c1Cl` belongs -19.4%; to `CCc1ccc(S(=O)(=O)Nc2ccc(C)c(NS(C)(=O)=O)c2)cc1`, 6.03%.
To `OC(CNCCNc1nccc(C(F)(F)F)n1)COc1ccc(Cl)c(Cl)c1` (stereo not drawn) belongs 15.7%; to `CCCCCCCCc1ccc(C(=O)O)cc1`, 19.6%; to `O=C(NCCO)NCCSc1ccc(F)cc1`, -13.1%.
To `Clc1ccc(-c2csc(N/N=C\c3ccn[nH]3)n2)cc1` belongs 8.84%; to `COC(=O)c1sccc1Oc1ccc(Cl)cc1[N+](=O)[O-]`, 13.2%; to `CC1(C)CCc2cc(-c3ccnc(SCC(=O)c4ccccc4)n3)ccc2O1`, -11.3%.
Turning to `CCOC(=O)C/C(N)=C(\C#N)C(=O)OCC`, the activation was -0.14%.
To `O=C(O)CC(CC(=O)Oc1ccccc1N1CCCCC1)c1ccccc1` (stereo not drawn) belongs -2.68%; to `CC(=O)c1ccc(NC(=O)OC2CCSC2)cc1` (stereo not drawn), -3.04%.
The figure for `Fc1ccc(Oc2nc(Oc3ccc(F)cc3)nc(N3CCSCC3)n2)cc1` is -33.1%.
To `COC(=O)c1cc(C(N)=O)c(SC)s1` belongs -10.8%; to `CCOc1ccc(NC(=S)N2CCC(c3ccccc3OC)CC2)cc1`, -5.17%; to `CC(C)S(=O)(=O)/C(C#N)=C/c1ccccc1OC(F)(F)F`, -23.8%.
For `O=C(Nc1ccccc1C(=O)NCc1c(F)cccc1Cl)c1ccccc1Cl`, the activation was 15.3%.
The figure for `O=C(CSc1nnc(-c2ccncc2)n1Cc1ccccc1)Nc1nnc(-c2ccco2)s1` is 4.05%; for `O=C(NCc1cccnc1)c1ccccc1NC(=O)c1c(F)cccc1F` it is 10.3%; for `COC(=O)C1=C(NNc2ccccc2)CSC1` it is 6.31%.
The figure for `Cc1cc(CNC(=O)c2cc(C)n(C)n2)no1` is 0.51%.
For the molecule `Cc1noc(C)c1C(=O)N1CCOCC1`, the activation is -1.85%.
To `N#CCCSc1sc(=S)sc1SCCC#N` belongs 2.11%; to `OC(CN1CCN(c2ccc(C(F)(F)F)cn2)CC1)c1ccc2c(c1)OCCO2` (stereo not drawn), 4.19%; to `CN(C)/C=N/NC(=O)c1nc(-c2cccc(-n3cccc3)c2)no1`, -6.62%.
To `CO/N=C(/C)c1ccc2c(c1)CCO2` belongs -16.7%; to `CCOC(=O)c1c(C)csc1NC(=O)CC(=O)C(F)(F)F`, 12.6%; to `Cc1onc(-c2ccccc2)c1C(=O)Sc1ccc(C(F)(F)F)cn1`, -5.64%.
Turning to `N#Cc1cn(C2CCCCC2)c(=O)[nH]c1=O`, the activation is 15.6%.
The figure for `O=C(Nc1ccc(OCc2ccccc2)cc1)OCC1CN(Cc2ccccc2)CCO1` (stereo not drawn) is 43.9%; for `O=[N+]([O-])c1cc(C(F)(F)F)ccc1OCCO` it is 8.3%.
To `Cn1cccc1CNC(=O)c1cc(F)cc2c1OCOC2` belongs 21.1%; to `Cc1cc(C2=CSC3=NCCN23)ccc1Cl`, 8.4%; to `Cc1nc(C(F)(F)F)ccc1NC(=O)/C=C\C(=O)O`, -31%.
To `O=C(NCc1cc2ccccc2s1)C1CN(C(c2ccccc2)c2ccccc2)C1` belongs -7.79%; to `O=S(=O)(Oc1cccc(C(F)(F)F)c1)c1cc(S(=O)(=O)c2ccccc2)cs1`, 4.61%; to `N#Cc1cncc(Br)c1`, -9.98%.
Consider `COC(=O)C(C#N)c1ccc(C(F)(F)F)cc1[N+](=O)[O-]` (stereo not drawn), for which the activation is 14.5%.
To `CC(=O)Nc1ccc(S(=O)(=O)NNc2c(Cl)cncc2Cl)cc1Cl` belongs 80.4% (active); to `O/N=C(\c1ccccc1)c1ccccn1`, -7.69%; to `O=c1cc(-c2ccccc2)cc(-c2ccccc2)o1`, -7.4%.
To `CC1(NC(=O)OCc2ccccc2)CC1NC(=O)OCc1ccccc1` (stereo not drawn) belongs 11.9%.
The figure for `Cc1[nH]ncc1S(=O)(=O)c1ccc(Cl)cc1` is 2.45%.
As for `CS/C(N)=N/N=C/c1cccs1`, the activation is -0.53%.
The figure for `O=C1c2ccccc2C(=O)N1CCCN1CCN(Cc2c(F)cccc2Cl)CC1` is -0.27%; for `N/C(=N\O)c1ccc2nonc2c1` it is 23.9%; for `O=C(NC1Cc2ccccc2C1)c1nnc(-c2ccccc2)o1` it is 62.1%.
The figure for `CCOC(=O)c1c(-c2ccco2)csc1NC(=O)Nc1ccc(Cl)cc1` is -5.82%.
To `Cc1nnsc1-c1nnc(SCC(=O)c2ccc3c(c2)OCO3)n1C1CC1` belongs 0.92%.
`O=C1COCC(=O)N1c1ccc2c(c1)OCO2`: the activation is -5.13%.
To `NC(=O)c1sccc1Br` belongs -10.4%; to `CCCCNC(=O)OCCSCCS(=O)(=O)c1ccc(Cl)cc1`, -12.4%.
The figure for `Fc1cccc(Cl)c1CN1CCN(c2ncnc3scc(-c4cccs4)c23)CC1` is 10.1%; for `O=[N+]([O-])c1ccc(-c2nnnn2Cc2c(Cl)cccc2Cl)cc1` it is 38.8%; for `COc1ccc(NC(NC(=O)c2ccc(OC)cc2)(C(F)(F)F)C(F)(F)F)cc1` it is 4.17%.
To `COc1ccc2c(c1)CCCC2=Nc1ccccc1C(F)(F)F` belongs 76.9%; to `NC(N)=N/C(N)=N/c1nnc(C(F)(F)F)s1`, -5%; to `COC(=O)CCN1CCc2cc(N=Nc3ccc(C(F)(F)F)cc3)ccc21`, 99.2% (active).
In the case of `Cc1c(-c2cnc(NC(=O)c3ccccc3)s2)sc2ccc(Cl)cc12`, the activation was 7.33%.
The figure for `CCOC(=O)C(NC(=O)c1ccco1)(Nc1cc(C)ccn1)C(F)(F)F` (stereo not drawn) is -12.4%; for `O=C(CCN1CCN(C(c2ccccc2)c2ccccc2)CC1)c1ccccc1` it is 1.07%.
With `CCOC(=O)c1c(NC(=S)NC)sc2c1CCCC2`, the activation was -16.5%.
As to `CC1(C)c2ccccc2-n2c1cc(O)c(-c1ccccc1)c2=O`, the activation was -11.7%.
The figure for `O=S(=O)(O)Oc1c[nH]c2ccccc12` is -5.88%.
With `O=c1c2c(nc3nc[nH]n13)CCC2`, the activation was 1.21%.
The figure for `OC(COc1ccc(F)cc1)(c1ccccc1)c1ccccc1` is -25.6%; for `CCOC(=O)c1sc(SC)c(-c2ccccc2)c1N` it is 103% (active).
The figure for `CCOC(=O)O/N=C(\N)c1ccc(Cl)cc1` is 3.02%; for `N#Cc1ccc(OS(=O)(=O)c2cc(C(F)(F)F)cc(C(F)(F)F)c2)cc1` it is 0.18%; for `COC(OC)c1ccc(C#N)c(SCC(=O)Nc2ccc(C(F)(F)F)cc2)n1` it is -16.6%.
As to `COc1ccc(NC(=S)Nc2ccc(OC)cc2)cc1`, the activation was 2.11%.
For `CNC(=O)NNC(=O)Cn1nnc(N2CCCCC2)n1`, the activation was -5.59%.
The figure for `CC(=O)Nc1ccc(F)cc1F` is -19.4%; for `COc1cc(CCN=Cc2ccccc2O)c([N+](=O)[O-])cc1OC` it is -11.4%; for `C/C(=N\NC(N)=S)c1cc2cc(Cl)ccc2o1` it is 7.17%.
The figure for `CC(C)c1ccc(NNS(=O)(=O)c2ccc(Cl)c(Cl)c2)cc1` is -3.29%.
To `CC(=O)c1cc([N+](=O)[O-])c(NC2CCCCC2)s1` belongs -14.1%.
Turning to `COc1ccc(C2CC(c3cccs3)=Nc3ccccc3S2)c(Cl)c1OC` (stereo not drawn), the activation was 1.73%.
The figure for `CCCS(=O)(=O)c1csc(C(=O)OC)c1N/N=C/c1cccs1` is -27.2%; for `N#Cc1sccc1Br` it is -1.57%; for `Cc1ccc(NC(C(=O)O)c2ccccc2)cc1` (stereo not drawn) it is 81.5% (active).
The figure for `O=C1/C(=C/c2ccc3c(c2)OCO3)CCC/C1=C\c1ccc2c(c1)OCO2` is 11.5%; for `COc1cccc2cc(C(=O)O)oc12` it is -0.93%.
To `COC(=O)C1=C(c2ccccc2)C(c2ccccc2)=C(C(=O)OC)C1=O` belongs 6.63%; to `O=C1c2ccc3c4c(ccc(c24)C(=O)N1c1ccccc1)C(=O)N(c1ccccc1)C3=O`, -6.17%; to `CCO/N=C\c1nn(S(C)(=O)=O)cc1Br`, -3.43%.
Regarding `CC1(C)CC(=O)C(N=Nc2c(F)cccc2F)=C(O)C1`, the activation was 7.55%.
The figure for `C/C(=N\NC(=S)Nc1cccc(F)c1)c1ccco1` is -19.7%.
The figure for `Cn1cc(Br)c(-c2ccc(NC(=O)Nc3ccc(Cl)cc3)cc2)n1` is 48.5%; for `CN(NC(=O)c1ccc(Cl)s1)c1cnn(-c2cc(Cl)cc(Cl)c2)c(=O)c1Cl` it is 7.36%.
The figure for `CC1=C(C(=O)O)N2C(=O)[C@H](NC(=O)[C@@H](N)c3ccccc3)C2SC1` (stereo partly drawn) is 8.53%.
On to `c1ccc2c(c1)NC(C1Nc3ccccc3O1)O2` (stereo not drawn), for which the activation was -3.26%.
To `O=C(c1ccc(F)cc1)C1CCN(Cc2cn[nH]c2-c2ccccc2)CC1` belongs -8.25%; to `COc1ccc(/C=C(\NC(=O)c2ccccc2)C(=O)N/N=C/c2ccc3c(c2)OCO3)cc1`, 7.34%; to `COc1cc(-c2n[nH]c(=S)n2Cc2ccccc2)cc(OC)c1OC`, -18.1%.
To `Cc1nc(-c2ccc(NC(=O)COCC(=O)O)cc2)cs1` belongs -4.96%; to `Cc1cc(Cl)ccc1NC(=S)NNC(=S)Nc1ccc(F)cc1`, 25.2%.
Take `Cc1c(C(=O)Nc2ccccc2)sc2cc(C(C)(C)C)sc12`: the activation is 23.4%.

Source of the values: PubChem BioAssay AID1044 (The Scripps Research Institute Molecular Screening Center, 2008).
